The values below come from PubChem BioAssay (NCATS).

The structures appear in SMILES notation. Values without a mark were called inactive. Records with an inconclusive call do not appear. The source made the active and inactive calls. Calls come from the whole dose curve; as a rule, active = well fitted curve in the direction sought with a large enough effect; inconclusive = small, poorly fitted or top-dose-only effect, or another doubt; inactive = no such curve, though single readings can be large; an effect the other way counts as inactive or inconclusive.

In assay [1] the target is Phospholipid hydroperoxide glutathione peroxidase GPX4 (Homo sapiens) (UniProt P36969). In words: Primary qHTS Assay for Inhibitors of Recombinant Selenoprotein Glutathione Peroxidase 4 (GPX4) (AID 1845192). For activity change, negative = inhibition: series mostly up to about 50 µM; % is set by controls: 0 for no effect and ±100 for the full control effect. Note: nearly all actives have a fitted effect of over 65% in size. An outline of the steps: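 GR-coupled readout: 100 nM GR, 1 mM GSH, 0.5 mM NADPH; NADPH fluorescence (ex 340/em 450 nm) read at t=0 and after 15 min RT. GPX4 200 nM, preincubated 30 min with compound; substrate 0.5 mM CHP.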
Sequence of Phospholipid hydroperoxide glutathione peroxidase GPX4 (Homo sapiens) (P36969 whole entry, looked up): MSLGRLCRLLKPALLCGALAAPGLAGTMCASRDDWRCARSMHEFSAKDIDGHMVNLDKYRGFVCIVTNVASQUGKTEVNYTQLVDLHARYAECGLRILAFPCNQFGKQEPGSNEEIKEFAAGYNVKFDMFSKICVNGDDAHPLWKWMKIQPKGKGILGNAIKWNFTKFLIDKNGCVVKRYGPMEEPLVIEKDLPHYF
In general terms: Quantitative high-throughput screening tests each substance at several concentrations.

Assay [2] deals with Luciferin 4-monooxygenase (Photinus pyralis) (UniProt P08659). The assay can be described thus: Primary firefly luciferase (FLuc) qHTS assay for identification of artifact compounds. (AID 1845220).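 For activity change, negative = inhibition: series mostly up to about 54 µM; plate controls were DMSO vehicle for no effect and no enzyme for full effect.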 Note: nearly all actives have a fitted effect of over 60% in size. The method, boiled down: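 Reaction readout was CCD-imaged luminescence, taken 5 min after adding 10 nM purified firefly enzyme to compound-treated wells holding 10 uM luciferin and ATP in pH 7.6 buffer.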

Assay [3] can be described thus: Primary fluorescence-based thiol-reactive (MSTI) qHTS assay for identification of artifact compounds. (AID 1845221).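 Note: series mostly up to about 54 µM; thiol-reactive compounds lower the probe fluorescence signal; nearly all actives have a fitted effect of over 65% in size.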 The method, boiled down:
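MSTI probe at 4 uM final in 2% DMSO/PBS pH 7.4; compounds, 1 h at room temperature in dark. Fluorescence Ex/Em 525/598 nm, normalised to Acetyl-MSTI and MSTI, fitted to 4-parameter Hill.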

Assay [4] relates to Nanoluciferase (engineered Oplophorus gracilirostris luciferase). The assay can be described thus: Primary Nanoluciferase (NLuc) qHTS assay for identification of artifact compounds. (AID 1845222).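 Note: NLuc secreted into diluted conditioned medium of S16 cells; series mostly up to about 54 µM; 0% = DMSO and -100% = no enzyme.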 The method, boiled down: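 Concentration-response data were obtained by luminescence after 5 min with Nano-Glo substrate at 1:100. The enzyme was diluted S16 NLuc-expressing cell medium, preincubated with compound for 15 min at RT. Curves were fitted with a 4-parameter Hill model.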

Assay [5] can be described thus: Primary redox qHTS assay for identification of artifact compounds. (AID 1845223).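 Note: 0% = DMSO and 100% = reference compound.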 An outline of the steps: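 Amplex Red (25 uM) and HRP (250 mU/mL) in HBSS, with compounds for 15 min, then 250 uM DTT for 30 min, room temperature, dark. Fluorescence 525/598 nm read; normalized to DMSO and 10 uM DA3003; Hill fit.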
The nature of assay [6]: Quantitative High-Throughput drug screen in 47 multiple myeloma cell lines against the NCATS MIPE library collection: FR4_PLB cell viability assay (AID 1918924; note: nearly all actives have a fitted effect of over 35% in size; note: potency is the fitted concentration of half-maximal effect). The method, boiled down:
(§1)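 Viability readout: CellTiter-Glo luminescence following 5 min room-temperature incubation with reagent. Prior exposure: 48 h, 37C, humidified 5% CO2, 500 cells per well.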

Assay [7] in a line: Quantitative High-Throughput drug screen in 47 multiple myeloma cell lines against the NCATS MIPE library collection: Delta47_JCRB cell viability assay (AID 1918925; note: nearly all actives have a fitted effect of over 45% in size; note: potency is the fitted concentration of half-maximal effect). An outline of the steps:
(§2)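 Inhibition of cell viability is measured here. Each line was plated at 500 cells per well, treated with MIPE 4.0 drugs, kept 48 hours at 37C, then assayed for ATP content by CellTiter-Glo luminescence.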

A short description of assay [8]: Quantitative High-Throughput drug screen in 47 multiple myeloma cell lines against the NCATS MIPE library collection: ARP1_JJKsccF8 cell viability assay (AID 1918928; note: nearly all actives have a fitted effect of over 40% in size). An outline of the steps: (§3)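 Myeloma cells at 500 per well in 1536-well format treated with MIPE 4.0 library by pin transfer for 48 h at 37C, 5% CO2. Viability from ATP luminescence (CellTiter-Glo), normalized to DMSO (100%) and media-only (0%) wells.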

Assay [9] is described as follows: Quantitative High-Throughput drug screen in 47 multiple myeloma cell lines against the NCATS MIPE library collection: Karpas620_DSMZ cell viability assay (AID 1918959). Note: nearly all actives have a fitted effect of over 30% in size. Note: potency is the fitted concentration of half-maximal effect. An outline of the steps:
as §1

The nature of assay [10]: Quantitative High-Throughput drug screen in 47 multiple myeloma cell lines against the NCATS MIPE library collection: KMM1_JCRB cell viability assay (AID 1918960). Note: nearly all actives have a fitted effect of over 30% in size. Note: potency is the fitted concentration of half-maximal effect. The method, boiled down: as §3
Assay [11] can be described thus: Quantitative High-Throughput drug screen in 47 multiple myeloma cell lines against the NCATS MIPE library collection: JIM3_ECACC cell viability assay (AID 1918963; note: potency is the fitted concentration of half-maximal effect; nearly all actives have a fitted effect of over 35% in size). An outline of the steps: as §1
Assay [12] in a line: Quantitative High-Throughput drug screen in 47 multiple myeloma cell lines against the NCATS MIPE library collection: JIM1_ECACC cell viability assay (AID 1918964). The method, boiled down:
as §2

The nature of assay [13]: Quantitative High-Throughput drug screen in 47 multiple myeloma cell lines against the NCATS MIPE library collection: INA6_PLB cell viability assay (AID 1918965; note: nearly all actives have a fitted effect of over 55% in size; note: potency is the fitted concentration of half-maximal effect). An outline of the steps: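 Approved and investigational drugs from MIPE 4.0 were added by pin tool to 500 cells per well. After 48 hours at 37C, ATP-based CellTiter-Glo luminescence indicated remaining viability.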

The nature of assay [14]: Quantitative High-Throughput drug screen in 47 multiple myeloma cell lines against the NCATS MIPE library collection: H1112_PLB cell viability assay (AID 1918967; note: potency is the fitted concentration of half-maximal effect; nearly all actives have a fitted effect of over 30% in size). The method, boiled down: as §2
Assay [15] can be described thus: Quantitative High-Throughput drug screen in 47 multiple myeloma cell lines against the NCATS MIPE library collection: EJM_DSMZ cell viability assay (AID 1918926; note: potency is the fitted concentration of half-maximal effect; nearly all actives have a fitted effect of over 30% in size). The method, boiled down:
as §2

Assay [16] can be described thus: Quantitative High-Throughput drug screen in 47 multiple myeloma cell lines against the NCATS MIPE library collection: AMO1_DSMZ cell viability assay (AID 1918927). The method, boiled down:
as §2

The nature of assay [17]: Quantitative High-Throughput drug screen in 47 multiple myeloma cell lines against the NCATS MIPE library collection: ARD_JJKsccE7 cell viability assay (AID 1918929; note: potency is the fitted concentration of half-maximal effect). An outline of the steps: as §2
A short description of assay [18]: Quantitative High-Throughput drug screen in 47 multiple myeloma cell lines against the NCATS MIPE library collection: KHM11_PLB cell viability assay (AID 1918962). Note: potency is the fitted concentration of half-maximal effect; nearly all actives have a fitted effect of over 35% in size. An outline of the steps: as §1
Assay [19] can be described thus: Quantitative High-Throughput drug screen in 47 multiple myeloma cell lines against the NCATS MIPE library collection: JJN3_DSMZ cell viability assay (AID 1918966; note: potency is the fitted concentration of half-maximal effect; nearly all actives have a fitted effect of over 50% in size). The method, boiled down:
as §2

As to `NC(=O)c1ccc(N(C(N)=O)c2c(F)cccc2F)nc1-c1ccc(F)cc1F`, the Potency result in assay [1], in [2], in assay [3], in [4], in assay [6] and in [8] was “inactive” each time. In addition, the Potency entry in assay [9], in assay [10] and in assay [12] was “inactive” in each case. In [5], the compound was classed as inactive. Also, the Potency was 5.9 µM (active) in [7], 11.8 µM (active) in assay [11], 18.7 µM (active) in [13] and 5.26 µM (active) in assay [14].
As for `CC(C)(OCc1nn(Cc2ccccc2)c2ccccc12)C(=O)O`, the Potency result in assay [1], in assay [2], in assay [3], in assay [4], in assay [6] and in assay [7] was “inactive” throughout. In addition, the Potency entry in [9], in assay [10] and in assay [13] was “inactive” throughout. Besides, in [5], the result was inactive. The Potency in assay [15] is 9.35 µM (active).
For the compound `CNC(=O)c1cc(Oc2ccc(NC(=O)Nc3ccc(Cl)c(C(F)(F)F)c3)c(F)c2)ccn1`, the Potency entry in assay [1], in [2], in assay [3] and in assay [4] was “inactive” in each case. For the same compound, the result in assay [5] was inactive. The Potency is 23.5 µM (active) in [6]; 5.9 µM (active) in [16]; 5.26 µM (active) in [17]; 2.96 µM (active) in assay [10]; 0.059 µM (active) in [18]; 3.32 µM (active) in assay [11]. Moreover, in assay [19], the Potency is 29.6 µM (active).
For the compound `Cc1ccccc1C(=O)c1ccc(Nc2ccc(Br)cc2N)cc1Cl`, the Potency result in assay [1], in [2], in assay [3] and in assay [4] was “inactive” in each case. For the same compound, the result in assay [5] was inactive. Moreover, the Potency in [6] was 6.62 µM (active); in [15], 14.8 µM (active); in [9], 4.69 µM (active); in assay [13] it was 18.7 µM (active).
As to `CCC(=O)N1CCN(c2ccc(-n3c(=O)ccc4cnc5ccc(-c6cnc7ccccc7c6)cc5c43)cc2C(F)(F)F)CC1`, in assay [1], the Potency result is “inactive”. In addition, in assay [2], the activity change, negative = inhibition was 2.1% [at 11.6 µM]. Also, the activity change, negative = thiol reactive in assay [3] is -11% [at 11.5 µM]. Moreover, the activity, negative = inhibition in assay [4] was 4.43% [at 11.6 µM]. In [5], the redox activity (% of DA3003) was -10.4% [at 11.5 µM]. The values for the Potency in assay [6], in assay [7] and in [9] were 0.0132 µM (active), 0.0166 µM (active) and 0.0187 µM (active), respectively.
As to `CC(C)(O)CC(=O)NCCn1ccc2ncnc(Nc3ccc(Oc4cccc(C(F)(F)F)c4)c(Cl)c3)c21`, the Potency result in assay [1], in assay [2], in assay [3] and in assay [4] was “inactive” each time. In assay [5], the compound was classed as inactive. In addition, the Potency in [6] was 26.4 µM (active); in [7], 18.7 µM (active); in assay [15], 1.87 µM (active); in assay [16], 16.6 µM (active); in assay [9], 5.9 µM (active); in assay [10], 5.26 µM (active). The Potency was 23.5 µM (active) in assay [11] and 29.6 µM (active) in [13].
On to `COc1cc2nccc(Oc3ccc(NC(=O)Nc4cc(C)on4)c(Cl)c3)c2cc1OC`, for which the Potency entry in assay [1], in [2], in assay [3] and in assay [4] was “inactive” in each case. The call in assay [5] was inactive. Moreover, the Potency is 20.9 µM (active) in [6]; 18.7 µM (active) in [7]; 13.2 µM (active) in assay [15]; 4.18 µM (active) in assay [16]; 6.62 µM (active) in assay [17]; 3.72 µM (active) in assay [10]. Moreover, the Potency in assay [13] was 23.5 µM (active); in [19], 26.4 µM (active).
